# From PubChem BioAssay AID504810 (National Center for Advancing Translational Sciences (NCATS), 2011)
# About 670 (0.2%) of roughly 330,000 compounds were called active. The sample holds actives, similar compounds and a random draw of the others, so the mix is not that of the screen.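 Rule for the calls: active = activity change below a set negative limit, meaning inhibition stronger than a set level (cut at about -70% in these data); inconclusive = activity change between two set negative limits; inactive = the rest.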
# Molecular target: Thyrotropin receptor (Homo sapiens) (UniProt P16473)
# Sequence (P16473 whole entry, looked up): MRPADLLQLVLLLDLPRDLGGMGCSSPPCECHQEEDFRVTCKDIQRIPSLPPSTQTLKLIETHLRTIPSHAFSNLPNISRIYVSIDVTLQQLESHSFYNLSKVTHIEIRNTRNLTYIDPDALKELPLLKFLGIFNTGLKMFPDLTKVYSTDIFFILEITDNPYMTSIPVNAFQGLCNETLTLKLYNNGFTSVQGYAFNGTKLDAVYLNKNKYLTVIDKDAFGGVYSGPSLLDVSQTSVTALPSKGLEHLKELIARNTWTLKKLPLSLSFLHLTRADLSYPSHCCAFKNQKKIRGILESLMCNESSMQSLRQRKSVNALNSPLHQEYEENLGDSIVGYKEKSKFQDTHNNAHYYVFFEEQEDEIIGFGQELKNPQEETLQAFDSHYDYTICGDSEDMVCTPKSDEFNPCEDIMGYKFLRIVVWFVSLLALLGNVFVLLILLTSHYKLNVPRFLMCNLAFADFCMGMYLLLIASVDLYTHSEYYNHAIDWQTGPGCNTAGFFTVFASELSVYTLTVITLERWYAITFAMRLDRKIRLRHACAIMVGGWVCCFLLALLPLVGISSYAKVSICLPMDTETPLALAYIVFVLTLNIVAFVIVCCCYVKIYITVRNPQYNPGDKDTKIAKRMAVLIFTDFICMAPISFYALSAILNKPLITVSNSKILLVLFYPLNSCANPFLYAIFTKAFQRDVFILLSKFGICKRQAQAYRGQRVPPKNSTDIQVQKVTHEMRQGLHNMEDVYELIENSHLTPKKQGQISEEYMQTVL
# Experiment: Antagonists of the Thyroid Stimulating Hormone Receptor: HTS campaign
# Settings: TSHR-expressing cells, TSH-stimulated cAMP HTRF, 2 h; at 11.5 µM; active compounds read low
# From the text: The thyroid-stimulating hormone receptor (TSHR) is a member of the 7 trans-membrane-spanning receptor (7TMR) family of cell surface receptors. TSHR-mediated hyperthyroidism is important in thyroid pathology. The development of small molecule antagonists of TSHR may lead to therapeutic approaches for TSHR-mediated hyperthyroidism caused by constitutively activating mutations or stimulating auto-antibodies associated with Graves' disease. Graves' disease is the leading cause of hyperthyroidism and is caused by autoantibodies that stimulate TSHR (TsAbs) causing thyroid growth and unregulated overproduction of thyroid hormones and existing treatments have liabilities (agranulocytosis). In addition, TSHRs are known to be expressed in multiple extrathyroidal tissues including bone, brain, kidney, testis, fat and cells of the immune system but the role of the TSHR in these tissues is not clear. Therefore, TSHR antagonists/inverse agonists could be used as probes of extrathyroidal TSHR function. Finally, TSHR inverse agonists, which are a subclass of antagonists that inhibit agonist-independent (or basal or constitutive) TSHR signaling, could be used to inhibit TSH-independent signaling in patients with recurrent or metastatic thyroid cancer who are receiving thyroid hormone to suppress TSH. In collaboration between scientist from the NCGC and the NIDDK, a miniaturized HTRF high-throughput screen was developed. It's a cell based assay, where an anti cAMP antibody contains a fluorescent cryptate tag (excitation 337 nm; emission 620 nm) and the acceptor is cAMP-d2 (excitation 620 nm; emission 665 nm). When antibody and cAMP-d2 interact and are excited by a 337 nm light, a FRET occurs resulting in emission at 665 nm. The assay is competition between cAMP-d2 and cAMP (from the cell lysate). The homogeneous protocol allows for one step dispense after stimulation that is automation friendly. NIH Chemical Genomics Center [NCGC] NIH Molecular Libraries Probe Centers Network [MLPCN] MLPCN Grant: MH090855-01 Assay Submitter (PI): Marvin Gerhengorn
# 1. 3ul of 200 TSHR freshly harvested cells/well are dispensed into a 1536 TC-treated white solid bottom plate. 2. Through pintool addition, 23nl of compounds and control in 100% DMSO are added to the plate. 3. Then 1ul of EC80 TSH (4nM final) is added to the plate. 4. Assay is incubated at 37 deg C for 2 hours. 5. 2ul of cAMP antibody diluted 1:20 in lysis buffer is added. 6. Immediately following, 2ul of d2 diluted 1:20 in HBSS is added seperately. 7. The assay is incubated for 30 minutes at ambient room temperature. 8. The result is obtained by using a ViewLux read-out with HTRF settings.
# % is set by controls: 0 for no effect and ±100 for the full control effect.
row,SMILES,"activity change, negative = inhibition"
1,CCOc1ccc(C(=O)NC2CCN(CC(=O)NCc3cccs3)CC2)cc1,1.48% (inactive)
2,COc1cc(/C=C(/NC(=O)c2ccc(Cl)cc2Cl)C(=O)O)cc(OC)c1OC,-0.961% (inactive)
3,CCOc1ccc(/C=N/OCC(=O)NCc2cccs2)cc1,-4.83% (inactive)
4,Cc1ccc(Nc2nc(N3CCOCC3)nc(N3CCOCC3)n2)cc1Cl,-135% (active)
5,CC1(C)O[C@@H]2[C@H](O1)[C@@H](CO)O[C@H]2n1c(N2CCCCC2)nc2c(N)ncnc21,-5.04% (inactive)
6,Cc1nnc(NC(=O)CSc2nccn2-c2cccc(C)c2C)s1,-14.2% (inactive)
7,CN(c1ccccc1)S(=O)(=O)c1cc(C(=O)Nc2nc3ccccc3[nH]2)ccc1Cl,-76.7% (active)
8,COc1cccc(N(CC(=O)NCc2ccccc2)C(=O)CCC(=O)Nc2nccs2)c1,-9.83% (inactive)
9,NS(=O)(=O)c1cc(C(=O)NCCOc2ccccc2)c(Cl)cc1Cl,8.26% (inactive)
10,Cc1cccc(C(=O)NNC(=O)CSc2nnc(C(C)C)n2C)c1,2.38% (inactive)
11,NC(=O)C1(N2CCCCC2)CCN(C(=O)c2ccc(C#Cc3ccccc3)o2)CC1,-75.1% (active)
12,O=C(CC(O)(C(F)(F)F)C(F)(F)F)Nc1ccc(Cl)c(Cl)c1,-74.6% (active)
13,CCO[C@@H]1OC(C(=O)NCc2nc3ccccc3[nH]2)=C[C@H](C2CCCCC2)[C@H]1CCCO,-6.97% (inactive)
14,Cc1cc(C(=O)N/N=C/c2cc([N+](=O)[O-])cc(C)c2O)n[nH]1,13.9% (inactive)
15,CCN1C(=S)N[C@@H](c2cccc(C(F)(F)F)c2)C(C(=O)OC)=C1C,0.624% (inactive)
16,O=C(CN(C(=O)CCC(=O)Nc1nccs1)c1ccc(F)cc1)NCc1ccc2c(c1)OCO2,21.9% (inactive)
17,Cc1cc(C)c2c(-c3ccc(F)cc3)c(C#N)c(=O)n(C)c2n1,-4.99% (inactive)
18,COc1ccc(CNC(=O)c2nnn(CC(=O)Nc3cc(C)cc(C)c3)c2N)cc1,5.35% (inactive)
19,Cc1cc(C)c(C#N)c(SCC(=O)Nc2ccccc2)n1,1.53% (inactive)
20,Cc1nc2nc(CSc3nc4ccccc4s3)cc(=O)n2[nH]1,-15% (inactive)
21,Cc1cnc(NC(=O)c2ccccn2)s1,6.51% (inactive)
22,Cc1ccc(S(=O)(=O)NCCCn2ccnc2)cc1C(=O)NC(C)C,-0.615% (inactive)
23,O=C(COc1ccc(Cl)cc1)Nc1ccc2c(c1)OCO2,-1.65% (inactive)
24,CCOC(=O)C1(CC2CCCCO2)CCN(Cc2nc(-c3cccs3)oc2C)CC1 (stereo not given),-7.01% (inactive)
25,Cc1ccc(S(=O)(=O)n2cnc3ccccc32)c(C)c1,2.16% (inactive)
26,CCNC(=O)N1CCN(S(=O)(=O)c2ccc3c(c2)OCCCO3)CC1,13% (inactive)
27,CCCN(c1ccc(C(C)C)cc1)S(=O)(=O)c1c(C)[nH]c(=O)[nH]c1=O,-12.7% (inactive)
28,Cc1cc(=O)oc2c(C)c(OC(C)C(=O)NC3CCN(Cc4ccccc4)CC3)ccc12 (stereo not given),-2.61% (inactive)

row,SMILES,"activity change, negative = inhibition"
1,O=C(Nn1c(SCc2ccc([N+](=O)[O-])cc2)nc2ccccc2c1=O)c1ccc(F)cc1,-74.2% (active)
2,Cc1ccc(C)c(N(CC(=O)NCc2ccco2)C(=O)CCC(=O)Nc2ccccn2)c1,0.465% (inactive)
3,CC(=O)/C(C)=N/O,17.4% (inactive)
4,CCOc1ccc(NC(=O)c2ccccc2NS(C)(=O)=O)cc1,5.45% (inactive)
5,Oc1ccc(Cn2cc[nH]c2=S)cc1,7.71% (inactive)
6,COc1cccc(NC(=O)CC(c2ccc(OC(C)C)cc2)c2ccccc2OC)c1 (stereo not given),-14.4% (inactive)
7,CCC1SC2=NCCN2C1(O)c1ccc(Cl)cc1 (stereo not given),6.43% (inactive)
8,CN1CCCc2cc(C#N)c(=O)[nH]c21,4.52% (inactive)
9,CCc1nn(CC(=O)N2CCN(c3cc(C)ccc3C)CC2)c(=O)c2cc3occc3n12,12.8% (inactive)
10,CCN(CC(=O)Nc1ccc(NC(C)=O)cc1)C(=O)C1CC(=O)N(Cc2ccc(C)cc2)C1 (stereo not given),0.752% (inactive)
11,O=C(CSc1ncn[nH]1)Nc1nc(-c2cccc([N+](=O)[O-])c2)cs1,7.62% (inactive)
12,CCOC(=O)C1(Cc2ccccc2C)CCCN(C(=O)c2ccc(COC)o2)C1 (stereo not given),26.3% (inactive)
13,C=CC1(C)CC(=O)C2(O)C(C)(O1)C(OC(C)=O)C(O)C1C(C)(C)CCC(O)C12C (stereo not given),107% (inactive)
14,Oc1c(Cl)cc(Cl)c(Cl)c1Cc1c(O)c(Cl)cc(Cl)c1Cl,-103% (active)
15,CSc1cccc(NC(=O)CN2C(=O)COc3ccc(S(=O)(=O)N4CCOCC4)cc32)c1,-134% (active)
16,COc1cccc(CNC(=O)c2nnn(CC(=O)Nc3cc(C)ccc3C)c2N)c1,4.35% (inactive)
17,O=C(COC(=O)COc1cccc(F)c1)NCC1CCCCC1,8.58% (inactive)
18,Cc1ccc(SCC(=O)c2cc(C)c(OC(=S)N(C)C)c(C)c2)cc1,-25% (inactive)
19,N#Cc1c(Cl)nc(-c2cccnc2)nc1-c1ccccc1,3.65% (inactive)
20,NC(=O)COC(=O)c1cc(S(=O)(=O)N2CCN(c3ccccc3)CC2)ccc1Cl,-4.47% (inactive)
21,Cc1cc(C)n2nc(C(=O)N(C)C(c3ccccc3)c3ccccc3)nc2n1,0.111% (inactive)
22,CCCCn1c(N)c(N(CCOC)C(=O)COc2c(C)cccc2C)c(=O)[nH]c1=O,-0.316% (inactive)
23,O=C(Cc1c(F)cccc1Cl)Nc1ncc([N+](=O)[O-])s1,-13.2% (inactive)
24,Cc1cccc(C)c1NC(=O)CSc1nc2c([nH]1)c(=O)n(C)c(=O)n2C,-2.1% (inactive)
25,O=C(NCc1ccccc1Cl)C1CCCO1 (stereo not given),-3.41% (inactive)
26,CCC(C)NC(=O)C1CCC(=O)N1Cc1ccc(C)cc1 (stereo not given),1.98% (inactive)
27,CCOC(=O)C1(Cc2ccccc2C)CCCN(C(=O)CN2C(=O)CSC2=O)C1 (stereo not given),28.6% (inactive)
